Results taken from PubChem BioAssay (NCI).
Compounds without any hit were thinned out: in the full panel of roughly 79,000, 15% have a hit. Unmarked numbers belong to inactive results. Activity calls are given as the source filed them. No stated cut-off is given here; in the data, active means growth inhibition above about 70%; inactive means the rest.

Columns and labels:
[1] = NCI Yeast Anticancer Drug Screen. Data for the rad52 strain (AID 147);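 further: 0% = growth of vehicle-treated control cultures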; settings: S. cerevisiae rad52 mutant growth inhibition, stronger effect = higher value
How it was run: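 Yeast strain carrying a DNA damage repair alteration was exposed to test compounds. Growth inhibition was measured relative to vehicle-treated controls.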

[2] = NCI Yeast Anticancer Drug Screen. Data for the wt1 strain (AID 149);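 further: 0% = growth of vehicle-treated wt1 cultures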; settings: S. cerevisiae wt1 strain (SPY 50644) growth inhibition, stronger effect = higher value
How it was run: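 The wt1 strain was treated with compounds, and growth was compared with vehicle-treated cultures to give inhibition.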

[3] = NCI Yeast Anticancer Drug Screen. Data for the rad50EPP+ strain (AID 151);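 further: 0% = growth of vehicle-treated control cultures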; settings: S. cerevisiae rad50 mutant strain, stronger effect = higher value
How it was run: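 Yeast strain carrying rad50 alteration (rad50EPP+) exposed to compounds; growth inhibition measured relative to vehicle-treated controls.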

[4] = NCI Yeast Anticancer Drug Screen. Data for the mgt1 strain (AID 153); settings: S. cerevisiae mgt1 mutant growth inhibition, stronger effect = higher value
How it was run: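 Yeast mgt1 strain (DNA repair/cell-cycle alteration panel) exposed to compounds; growth inhibition measured relative to vehicle-treated controls.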

[5] = NCI Yeast Anticancer Drug Screen. Data for the rad50 strain (AID 155);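 further: 0% = growth of vehicle-only cultures of the same strain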; settings: S. cerevisiae rad50 strain growth inhibition, stronger effect = higher value
How it was run: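 Cells are treated with compound, grown, and their growth is then scored against vehicle-only cultures of the same repair-deficient yeast strain.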

[6] = NCI Yeast Anticancer Drug Screen. Data for the mec2-1 strain (AID 157); settings: S. cerevisiae mec2-1 strain, stronger effect = higher value
How it was run: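 mec2-1 yeast strain, carrying an alteration in DNA damage repair or cell cycle control, was exposed to compounds; growth inhibition was measured relative to vehicle-treated controls.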

[7] = NCI Yeast Anticancer Drug Screen. Data for the sgs1 mgt1 strain (AID 161);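 further: 0% = growth of cultures given vehicle only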; settings: S. cerevisiae sgs1 mgt1 strain, stronger effect = higher value
How it was run: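 Growth of a repair-deficient yeast mutant was monitored after compound treatment and expressed as inhibition relative to vehicle-treated cultures.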

[8] = NCI Yeast Anticancer Drug Screen. Data for the CLN2oe strain (AID 163);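 further: 0% = growth of vehicle-only control cultures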; settings: S. cerevisiae CLN2oe strain, stronger effect = higher value
How it was run: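 Yeast cells carrying a defined cell-cycle control alteration were exposed to test compounds. Growth inhibition was scored against vehicle-treated control cultures.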

[9] = NCI Yeast Anticancer Drug Screen. Data for the cln2 rad14 strain (AID 165);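 further: 0% = growth equal to vehicle treated cultures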; settings: S. cerevisiae cln2 rad14 strain, stronger effect = higher value
How it was run: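 Yeast carrying cln2 and rad14 alterations (cell cycle control and DNA damage repair) were exposed to compounds. Growth inhibition was measured against vehicle-treated controls.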

[10] = NCI Yeast Anticancer Drug Screen. Data for the bub3 strain (AID 167); settings: S. cerevisiae bub3 mutant strain, stronger effect = higher value
How it was run: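 Part of a panel of yeast mutants defective in DNA damage repair or cell cycle regulation. Each strain is grown with compound, and inhibition is calculated relative to solvent-treated cultures.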

[11] = NCI Yeast Anticancer Drug Screen. Data for the wt2 strain (AID 169);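 further: 0% = growth of vehicle-treated yeast cultures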; settings: S. cerevisiae wt2 strain growth inhibition, stronger effect = higher value
How it was run: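 Yeast cells were exposed to test compounds, and growth inhibition was measured relative to vehicle-treated controls.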

[12] = NCI Yeast Anticancer Drug Screen. Data for the mlh1 strain (AID 171);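 further: 0% = growth of vehicle-treated control cultures of the same strain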; settings: S. cerevisiae mlh1 strain growth inhibition, stronger effect = higher value
How it was run: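 Yeast carrying a defined genetic alteration in DNA damage repair or cell cycle control were exposed to test compounds. Growth inhibition was measured relative to vehicle-treated controls.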

[13] = NCI Yeast Anticancer Drug Screen. Data for the sgs1 strain (AID 173);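 further: 0% = growth of vehicle-only control cultures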; settings: S. cerevisiae sgs1 mutant, stronger effect = higher value
How it was run: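 Yeast mutant strains carrying defined defects in DNA damage repair or cell cycle control were exposed to test compounds. Growth inhibition was scored against vehicle-treated controls.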

[14] = NCI Yeast Anticancer Drug Screen. Data for the mlh1 rad18 strain (AID 175); settings: S. cerevisiae mlh1 rad18 strain growth inhibition, stronger effect = higher value
How it was run: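 Growth inhibition of the yeast strain was measured after compound exposure and expressed relative to vehicle-treated controls. The strain carries defined defects in DNA damage repair.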

[15] = NCI Yeast Anticancer Drug Screen. Data for the rad18 strain (AID 177); settings: S. cerevisiae rad18 mutant growth inhibition, stronger effect = higher value
How it was run: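 Yeast carrying a defined DNA damage repair alteration were exposed to compounds. Growth inhibition was expressed relative to vehicle-treated controls.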

[16] = at 5.0 µM (retest, dose inferred, filed as 0.5)
[17] = at 50.0 µM (retest, dose inferred, filed as 5.0)

Question: For O=C(CC(=O)n1nc(-c2ccccc2)c(N=Nc2ccccc2C(=O)O)c1-c1ccccc1)Nc1ccc(Cl)cc1, which growth inhibition ([1]; at 1.2 µM) is on record?
Answer: -2%

Question: And the growth inhibition ([1]; at 3.7 µM)?
Answer: -1%

Question: And the growth inhibition ([1]; at 11.0 µM)?
Answer: -1%

Question: And the growth inhibition ([1]; at 33.0 µM)?
Answer: -2%

Question: What about the growth inhibition ([1]; at 100.0 µM) of the same molecule?
Answer: 8%

Question: What about the growth inhibition ([2]; at 1.2 µM) of the same molecule?
Answer: -1%

Question: What about the growth inhibition ([2]; at 3.7 µM) of the same molecule?
Answer: -4%

Question: What about the growth inhibition ([2]; at 11.0 µM) of the same molecule?
Answer: -3%

Question: What about the growth inhibition ([2]; at 33.0 µM) of the same molecule?
Answer: -4%

Question: What about the growth inhibition ([2]; at 100.0 µM) of the same molecule?
Answer: -4%

Question: And the growth inhibition ([3]; at 1.2 µM)?
Answer: 2%

Question: And the growth inhibition ([3]; at 3.7 µM)?
Answer: 6%

Question: What about the growth inhibition ([3]; at 11.0 µM) of the same molecule?
Answer: 15%

Question: What about the growth inhibition ([3]; at 33.0 µM) of the same molecule?
Answer: 23%

Question: What about the growth inhibition ([3]; at 100.0 µM) of the same molecule?
Answer: 37%

Question: And the growth inhibition ([4]; at 1.2 µM)?
Answer: -2%

Question: What about the growth inhibition ([4]; at 3.7 µM) of the same molecule?
Answer: -3%

Question: And the growth inhibition ([4]; at 11.0 µM)?
Answer: -5%

Question: What about the growth inhibition ([4]; at 33.0 µM) of the same molecule?
Answer: -6%

Question: What about the growth inhibition ([4]; at 100.0 µM) of the same molecule?
Answer: 7%

Question: And the growth inhibition ([5]; at 1.2 µM)?
Answer: -2%

Question: And the growth inhibition ([5]; at 3.7 µM)?
Answer: 1%

Question: And the growth inhibition [5, 16]?
Answer: 7%

Question: What about the growth inhibition ([5]; at 11.0 µM) of the same molecule?
Answer: 1%

Question: What about the growth inhibition ([5]; at 33.0 µM) of the same molecule?
Answer: 2%

Question: What about the growth inhibition [5, 17] of the same molecule?
Answer: 16%

Question: And the growth inhibition ([5]; at 50.0 µM)?
Answer: 49%

Question: And the growth inhibition ([5]; at 100.0 µM)?
Answer: 14%

Question: And the growth inhibition ([6]; at 1.2 µM)?
Answer: -2%

Question: And the growth inhibition ([6]; at 3.7 µM)?
Answer: -1%

Question: What about the growth inhibition [6, 16] of the same molecule?
Answer: 3%

Question: What about the growth inhibition ([6]; at 11.0 µM) of the same molecule?
Answer: -2%

Question: And the growth inhibition ([6]; at 33.0 µM)?
Answer: -3%

Question: And the growth inhibition [6, 17]?
Answer: 4%

Question: And the growth inhibition ([6]; at 50.0 µM)?
Answer: 36.2%

Question: What about the growth inhibition ([6]; at 100.0 µM) of the same molecule?
Answer: 2%

Question: And the growth inhibition [7, 16]?
Answer: -5%

Question: What about the growth inhibition [7, 17] of the same molecule?
Answer: 20%

Question: And the growth inhibition ([7]; at 50.0 µM)?
Answer: 41.7%

Question: What about the growth inhibition ([8]; at 1.2 µM) of the same molecule?
Answer: -4%

Question: And the growth inhibition ([8]; at 3.7 µM)?
Answer: -3%

Question: What about the growth inhibition ([8]; at 11.0 µM) of the same molecule?
Answer: -7%

Question: What about the growth inhibition ([8]; at 33.0 µM) of the same molecule?
Answer: -10%

Question: And the growth inhibition ([8]; at 100.0 µM)?
Answer: -15%

Question: What about the growth inhibition [9, 16] of the same molecule?
Answer: 2%

Question: What about the growth inhibition [9, 17] of the same molecule?
Answer: 24%

Question: What about the growth inhibition ([9]; at 50.0 µM) of the same molecule?
Answer: 9.4%

Question: And the growth inhibition ([10]; at 1.2 µM)?
Answer: 8%

Question: What about the growth inhibition ([10]; at 3.7 µM) of the same molecule?
Answer: 15%

Question: And the growth inhibition [10, 16]?
Answer: 6%

Question: What about the growth inhibition ([10]; at 11.0 µM) of the same molecule?
Answer: 28%

Question: What about the growth inhibition ([10]; at 33.0 µM) of the same molecule?
Answer: 46%

Question: What about the growth inhibition [10, 17] of the same molecule?
Answer: 71% (active)

Question: And the growth inhibition ([10]; at 50.0 µM)?
Answer: 88.7% (active)

Question: What about the growth inhibition ([10]; at 100.0 µM) of the same molecule?
Answer: 72% (active)

Question: And the growth inhibition ([11]; at 1.2 µM)?
Answer: -3%

Question: And the growth inhibition ([11]; at 3.7 µM)?
Answer: -3%

Question: What about the growth inhibition ([11]; at 11.0 µM) of the same molecule?
Answer: -3%

Question: And the growth inhibition ([11]; at 33.0 µM)?
Answer: -6%

Question: What about the growth inhibition ([11]; at 100.0 µM) of the same molecule?
Answer: 4%

Question: And the growth inhibition ([12]; at 1.2 µM)?
Answer: -2%

Question: What about the growth inhibition ([12]; at 3.7 µM) of the same molecule?
Answer: -3%

Question: What about the growth inhibition ([12]; at 11.0 µM) of the same molecule?
Answer: -3%

Question: What about the growth inhibition ([12]; at 33.0 µM) of the same molecule?
Answer: -6%

Question: And the growth inhibition ([12]; at 100.0 µM)?
Answer: 6%

Question: What about the growth inhibition ([13]; at 1.2 µM) of the same molecule?
Answer: -2%

Question: What about the growth inhibition ([13]; at 3.7 µM) of the same molecule?
Answer: -1%

Question: And the growth inhibition ([13]; at 11.0 µM)?
Answer: 1%

Question: And the growth inhibition ([13]; at 33.0 µM)?
Answer: 0%

Question: And the growth inhibition ([13]; at 100.0 µM)?
Answer: 21%

Question: What about the growth inhibition [14, 16] of the same molecule?
Answer: -11%

Question: And the growth inhibition [14, 17]?
Answer: 43%

Question: And the growth inhibition ([14]; at 50.0 µM)?
Answer: 36%

Question: What about the growth inhibition ([15]; at 1.2 µM) of the same molecule?
Answer: -4%

Question: And the growth inhibition ([15]; at 3.7 µM)?
Answer: -1%

Question: And the growth inhibition ([15]; at 11.0 µM)?
Answer: 3%

Question: And the growth inhibition ([15]; at 33.0 µM)?
Answer: 6%

Question: And the growth inhibition ([15]; at 100.0 µM)?
Answer: 43%
